In publication PMC5540273 (PLoS ONE, 2017):

Tests used:
Conditions in all cases: concentration: 1 μM, replicates: in singlicate; n = 1
MAP4K2 = tested on: MAP4K2
MAP4K3 = tested on: MAP4K3
MAP4K4 = tested on: MAP4K4
MAP4K5 = tested on: MAP4K5
MAPKAPK2 = tested on: MAPKAPK2
MAPKAPK5 = tested on: MAPKAPK5
MARK1 = tested on: MARK1
MARK2 = tested on: MARK2
MARK3 = tested on: MARK3
MARK4 = tested on: MARK4
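Note: KINOMEscan kinase panel screen.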

| SMILES | %Inh (MAP4K2) [%] | %Inh (MAP4K3) [%] | %Inh (MAP4K4) [%] | %Inh (MAP4K5) [%] | %Inh (MAPKAPK2) [%] | %Inh (MAPKAPK5) [%] | %Inh (MARK1) [%] | %Inh (MARK2) [%] | %Inh (MARK3) [%] | %Inh (MARK4) [%] |
| --- | --- | --- | --- | --- | --- | --- | --- | --- | --- | --- |
| CCn1c(-c2c(N)noc2C)nc2cnccc21 [SB-737856] | 0 | 2 | 10 | 0 | 19 | 0 | 0 | 0 | 0 | 0 |
| Cl.Cl.Cl.N#Cc1ccc(CCNc2nccc(-c3cccc(CN4CCNCC4)c3)n2)cc1 [GSK2137462] | 0 | 8 | 21 | 4 | 0 | 0 | 0 | 6 | 25 | 0 |
| COc1nccc(-c2c(-c3ccc(F)cc3)ncn2CCCN2CCOCC2)n1 [SB-282852] | 0 | 0 | 0 | 0 | 5 | 0 | 0 | 7 | 24 | 0 |
| COc1ccc2cc(-c3nc(-c4ccccc4C(C)C)[nH]c3-c3ccncc3)ccc2c1 [SB-660566] | 0 | 0 | 31 | 3 | 16 | 0 | 7 | 0 | 0 | 3 |
| COc1cccc(C2=C(Nc3cc(Cl)c(O)c(Cl)c3)C(=O)NC2=O)c1 [SB-390767] | 0 | 0 | 0 | 1 | 15 | 0 | 0 | 0 | 0 | 0 |
| COC(=O)c1cccc(NC(=O)NC2CCN(c3ccnc(Nc4ccc(OC)cc4)n3)C2)c1 (stereo not drawn) [GSK1379746] | 0 | 0 | 0 | 0 | 14 | 0 | 0 | 0 | 4 | 0 |
| COc1ccc(CSc2nnc(-c3ccc4ncsc4c3)o2)cc1C(F)(F)F | 0 | 0 | 0 | 0 | 0 | 0 | 0 | 24 | 0 | 2 |
| Cn1cnc2c(N)ncnc21 [SKF-97623] | 0 | 14 | 0 | 13 | 25 | 0 | 0 | 0 | 0 | 0 |
| COC(=O)C(Cc1ccccc1)NC(=O)NC1CCN(c2ccnc(Nc3ccc(F)cc3)n2)C1 (stereo not drawn) [GSK1379714] | 0 | 0 | 9 | 3 | 21 | 0 | 0 | 8 | 0 | 4 |
| CNC(=O)c1ccc(C)c(-n2c(C)cc(OCc3ccc(F)cc3F)c(Br)c2=O)c1 | 0 | 0 | 0 | 0 | 0 | 0 | 0 | 1 | 0 | 0 |
| Fc1ccc(-c2nn3cccc(F)c3c2-c2ccncc2)cc1 [GW475620] | 0 | 10 | 47 | 24 | 29 | 0 | 1 | 0 | 0 | 4 |
| COc1ccc(-c2coc3ccc(-c4nnc(C)o4)cc23)cc1 | 0 | 0 | 0 | 0 | 0 | 0 | 100 | 30 | 0 | 100 |
| COc1ccc(Nc2nccc(N3CCC(NC(=O)c4cc5ccccc5s4)C3)n2)cc1 (stereo not drawn) [GSK1379738] | 0 | 2 | 0 | 0 | 0 | 0 | 0 | 0 | 3 | 0 |
| CC[C@@H]1CO[C@H](C(=O)Nc2ccccc2)CN1c1cc(-c2ccc3c(N)n[nH]c3c2)nc(NC)n1 [GSK2376236] | 0 | 0 | 0 | 0 | 0 | 0 | 0 | 5 | 0 | 0 |
| Cc1ccc(NC(=O)Nc2ccccc2F)cc1-c1ccc(C(=O)Nc2ccncc2)cc1 [GSK1398477] | 0 | 21 | 29 | 27 | 37 | 0 | 8 | 5 | 0 | 19 |
| O=C(Nc1n[nH]c2nc(-c3cccs3)c(Br)cc12)C1CCCC1 [SB-743341] | 0 | 0 | 0 | 0 | 5 | 17 | 22 | 8 | 2 | 19 |
| CCc1ccc(-c2ccc3c(c2)-c2n[nH]cc2S(=O)(=O)N3C)cc1 | 0 | 15 | 15 | 12 | 0 | 0 | 0 | 0 | 0 | 0 |
| COc1ccc(Nc2nccc(-c3ccc(NC(=O)c4cc5cc(F)ccc5[nH]4)cc3)n2)cc1 [GSK1229496] | 0 | 0 | 0 | 0 | 0 | 0 | 0 | 0 | 0 | 0 |

| SMILES | %Inh (MAP4K2) [%] | %Inh (MAP4K3) [%] | %Inh (MAP4K4) [%] | %Inh (MAP4K5) [%] | %Inh (MAPKAPK2) [%] | %Inh (MAPKAPK5) [%] | %Inh (MARK1) [%] | %Inh (MARK2) [%] | %Inh (MARK3) [%] | %Inh (MARK4) [%] |
| --- | --- | --- | --- | --- | --- | --- | --- | --- | --- | --- |
| Cc1ccc(NC(=O)c2ccc(Cl)cc2)cc1-c1ccc(C(=O)Nc2ccncc2)cc1 [GSK1398467] | 0 | 0 | 13 | 3 | 24 | 0 | 36 | 80 | 0 | 0 |
| O=C(Nc1n[nH]c2nc(-c3ccco3)c(Br)cc12)C1CCN(Cc2ccccc2)C1.O=C(O)[C@H](O)[C@@H](O)C(=O)O (stereo not drawn) [SB-742034] | 14 | 2 | 0 | 0 | 5 | 5 | 27 | 14 | 0 | 14 |
| CC(=O)c1c(C)c2cnc(Nc3ccc(N4CCNCC4)cn3)nc2n(C2CCCC2)c1=O | 0 | 17 | 0 | 0 | 0 | 0 | 6 | 0 | 0 | 13 |
| CS(=O)(=O)Cc1ccc(Nc2nccc(-c3c(-c4cccc(NC(=O)C5CCCCC5)c4)nn4ncccc34)n2)cc1 [GSK350559] | 36 | 0 | 0 | 10 | 0 | 39 | 37 | 0 | 0 | 5 |
| CSc1ccc(-c2nc3n(c2-c2ccncc2)CCC3)cc1 [SKF-105561] | 0 | 0 | 1 | 0 | 10 | 22 | 0 | 16 | 0 | 0 |
| Nc1nccc(-c2c(-c3ccc(F)cc3)ncn2C2CCN(Cc3ccccc3)CC2)n1 [SB-219980] | 19 | 16 | 10 | 73 | 0 | 0 | 5 | 1 | 0 | 1 |
| Cc1cccc2c(-c3ccncn3)c(-c3ccc(F)cc3)nn12 [GW515532] | 0 | 12 | 7 | 0 | 8 | 0 | 0 | 0 | 5 | 0 |
| Cc1c(Cn2c3ccccc3n3c(=O)cc(N4CCOCC4)nc23)cccc1C(F)(F)F [GSK2306394] | 2 | 0 | 11 | 8 | 0 | 0 | 0 | 0 | 0 | 0 |
| CC(C)c1cc(-c2ccc3c(N)n[nH]c3c2)nc(N)n1 [GSK2250882] | 0 | 0 | 1 | 0 | 23 | 0 | 0 | 9 | 0 | 0 |
| Cc1cnc(N)c(/C=C/c2cncc(C(=O)NCCc3ccc(Cl)cc3Cl)c2)c1.Cl [GSK190937] | 4 | 0 | 17 | 18 | – | – | 0 | 6 | 0 | 0 |
| COc1cc2ncnc(Nc3cccc(Br)c3)c2cc1OC.Cl [GI230329] | 0 | 0 | 0 | 0 | 0 | 0 | 0 | 0 | 0 | 5 |
| Cc1nccc(-c2c(-c3ccc(F)cc3)ncn2CCCN2CCOCC2)n1.Cl [SB-282975] | 0 | 1 | 30 | 37 | 0 | 4 | 0 | 4 | 7 | 45 |
| COc1ccc(Nc2nccc(N3CCC(NC(=O)C(C)c4ccc(Cl)cc4)C3)n2)cc1 (stereo not drawn) [GSK1379735] | 0 | 11 | 4 | 0 | 32 | 0 | 0 | 0 | 12 | 0 |
| Cc1ccccc1-c1cc(-c2c[nH]nc2-c2ccccn2)ccn1 [GW680061] | 0 | 0 | 0 | 0 | 24 | 0 | 0 | 0 | 0 | 0 |
| CNc1cc(-c2ccc3c(N)n[nH]c3c2)nc(N)n1 [GSK2224810] | 22 | 20 | 0 | 0 | 49 | 0 | 0 | 7 | 0 | 0 |
| COc1ccc(Nc2nccc(NCCNC(=O)Nc3cc(C)ccc3C)n2)cc1 [GSK1379899] | 0 | 3 | 16 | 26 | 15 | 0 | 0 | 0 | 0 | 9 |
| O=c1cc(N2CCOCC2)nc2n(Cc3ccccc3F)ccn12 [GSK2297428] | 0 | 0 | 0 | 0 | 0 | 0 | 100 | 0 | 0 | 69 |
